Laboratory results published in PubChem BioAssay (NCI).
The panel holds about 79,000 compounds, 15% with a hit somewhere; the sample as a whole holds those more often. A number with no mark means an inactive call. Active and inactive are the calls of the source. No stated cut-off is given here; in the data, active means growth inhibition above about 70%; inactive means the rest.

Experiments:
[1] = NCI Yeast Anticancer Drug Screen. Data for the rad50 strain (AID 155);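 further: 0% = growth of vehicle-only cultures of the same strain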; conditions: S. cerevisiae rad50 strain growth inhibition; at 50.0 µM; hits give high values
Procedure, shortened: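 Growth of the mutant yeast was measured after compound exposure and referenced to vehicle-treated cultures.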

[2] = NCI Yeast Anticancer Drug Screen. Data for the mec2-1 strain (AID 157); conditions: S. cerevisiae mec2-1 strain, at 50.0 µM, hits give high values
Procedure, shortened: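 Each compound was tested on mec2-1 yeast, a strain altered in DNA damage repair or cell cycle control. Growth inhibition is reported relative to vehicle.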

[3] = NCI Yeast Anticancer Drug Screen. Data for the sgs1 mgt1 strain (AID 161);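 further: 0% = growth of cultures given vehicle only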; conditions: S. cerevisiae sgs1 mgt1 strain, at 50.0 µM, hits give high values
Procedure, shortened: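 Read-out: growth inhibition vs vehicle controls. Cells: mutant yeast strain deficient in DNA damage repair.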

[4] = NCI Yeast Anticancer Drug Screen. Data for the cln2 rad14 strain (AID 165);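 further: 0% = growth equal to vehicle treated cultures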; conditions: S. cerevisiae cln2 rad14 strain, at 50.0 µM, hits give high values
Procedure, shortened: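 Test compounds were added to cln2 rad14 yeast cultures; inhibition of growth was then determined by comparison with vehicle treatment.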

[5] = NCI Yeast Anticancer Drug Screen. Data for the bub3 strain (AID 167); conditions: S. cerevisiae bub3 mutant strain, at 50.0 µM, hits give high values
Procedure, shortened: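 Whole-cell yeast assay. The mutant strain was incubated with compounds, and growth inhibition was determined by comparison with vehicle-treated cells.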

[6] = NCI Yeast Anticancer Drug Screen. Data for the mlh1 rad18 strain (AID 175); conditions: S. cerevisiae mlh1 rad18 strain growth inhibition; at 50.0 µM; hits give high values
Procedure, shortened: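 Inhibition values reflect reduced growth of mutant yeast versus vehicle-treated controls following compound exposure; the mutations affect DNA damage repair.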

Compound	growth inhibition [1]	growth inhibition [2]	growth inhibition [3]	growth inhibition [4]	growth inhibition [5]	growth inhibition [6]
O=c1[nH]c2nc3ccccc3c(=O)n2/c1=C/c1ccc(Cl)cc1	-1.6%	18.2%	43.4%	29.6%	14.1%	-17.2%
C=C(Cl)/C(=C\Cl)CCC(Cl)C(C)C (stereo not given) (tested in a mixture with another compound)	68.5%	78% (active)	91% (active)	72% (active)	90.8% (active)	89.3% (active)
CCCCCCc1cc2c(C)c(C)c(=O)oc2cc1OCCCOc1cc2oc(=O)c(C)c(C)c2cc1CCCCCC	-17.9%	-24.9%	-12.5%	35.5%	-11.8%	-46.3%
Cc1cc(C)c(NS(=O)c2cccc(C(F)(F)F)c2)c(C)c1 (stereo not given)	-47.1%	-26.5%	-61%	-9.75%	-31.4%	-43%
CCOP(=O)(OCC)C1(O)CC(n2cc(C)c(=O)[nH]c2=O)OC1CO (stereo not given)	7.3%	59.1%	-15.2%	27.1%	-5.05%	-37.7%
CC1(C)C=C(C(=O)O)C(C)(C)N1O	-8.95%	-25.8%	5.65%	6.9%	14.3%	2.25%
CCn1c2ccccc2c2c3ncc4cccn4c3ccc21	10.8%	-6.95%	19.4%	14.4%	7.95%	27.8%
CC(=O)OC1CCC23COC(CC(C)C2C)C3(Cl)C1 (stereo not given)	-0.7%	-4.65%	-3.25%	-8.1%	-11.2%	5.05%
O=C(/C=C/c1ccccc1)Nc1cc(Cl)ccc1Cl	4.75%	26.1%	22.6%	-7.3%	31.8%	17.6%
O=C1OC2C(O1)C1(c3ccccc3)OC2(c2ccccc2)c2ccccc21 (stereo not given)	-5.9%	19.2%	13.5%	-57.2%	4.85%	45.1%
CC1(C)Cc2cccc(OC(=O)NO)c2O1	-0.65%	24.4%	0.45%	-37.8%	-3.1%	9%
ON(C(=S)Nc1ccccc1)c1ccccc1	20.9%	12.8%	21.1%	-13.7%	8.3%	15.9%
CCC(=O)OCC1OC(Oc2ccc(N=Nc3ccccc3)cc2)C(OC(=O)CC)C(OC(=O)CC)C1OC(=O)CC (stereo not given)	18.9%	3.4%	34%	1.35%	12.9%	28.2%
N#CCC(=O)N/N=C(\C#N)c1ccccc1	8.65%	1.95%	0.55%	-51.9%	-18.1%	0.75%
O=C(Cc1ccc(Cl)cc1)NCCc1ccccc1	-1.4%	-14.6%	-5.15%	32.9%	18.4%	7.3%
NC(=S)NNC(=O)/C(=C/c1ccc(/C=C(\NC(=O)c2ccccc2)C(=O)NNC(N)=S)cc1)NC(=O)c1ccccc1	32.8%	27%	29.3%	39.8%	39.2%	31.8%
N#CCCOCCN1CCN(c2cccc(Cl)c2)CC1	9.85%	-7.8%	12%	-2.6%	51.6%	23.1%
C=C(S(=O)(=O)c1ccccc1)S(=O)(=O)c1ccccc1 (tested in a mixture with another compound)	92.8% (active)	97.3% (active)	96.4% (active)	98% (active)	97.8% (active)	94.9% (active)
CC(CN(C)C)N(C)C (stereo not given)	-14.7%	-34.5%	-41.6%	-7.75%	-4.6%	0.15%
CCCC1OC(c2ccccc2)OCC1CC (stereo not given)	6.45%	20.2%	-12.7%	-36.9%	15.8%	9.05%

Compound	growth inhibition [1]	growth inhibition [2]	growth inhibition [3]	growth inhibition [4]	growth inhibition [5]	growth inhibition [6]
[N-]=[N+]=Nc1ccc2[nH]c3ccccc3c(=O)c2c1	17.9%	-1.05%	16.9%	-23.4%	-16.9%	36.7%
CC(=O)OCC(C)(C(N)=O)c1ccccc1 (stereo not given)	-36.9%	-9.15%	-5.5%	-32%	-5.9%	1.85%
CC(=O)N1CCc2ccccc2C1C1NCCc2ccccc21 (stereo not given)	14.4%	8.95%	13.1%	-0.15%	1.05%	5.9%
O=C(NC1(C(=O)O)CCCC1)c1ccccc1	-34.5%	-27.2%	-12.7%	-31.7%	-4.35%	0.7%
CCCCC(CC)C(O)CC(C)=O (stereo not given)	39.1%	16.9%	25%	-8.75%	14.2%	21.1%
C=CCN(CC=C)C(=O)Nc1cccc2c(NC(=O)N(CC=C)CC=C)cccc12	-24%	-23.6%	-17.5%	4.5%	-21.8%	-23.4%
Cc1ccc(NS(=O)(=O)c2ccc(F)cc2)cc1Cl	99.7% (active)	99.3% (active)	99.7% (active)	99.3% (active)	99.6% (active)	99.8% (active)
CCC(O)C(C)(C)N (stereo not given)	13.4%	-7.8%	2.7%	-6.45%	4.45%	0.4%
CCN(CC)C(=O)C1CCN(Cc2ccc3c(c2)CCC3)CC1	-4.1%	42.5%	-1.2%	-16.6%	2.9%	3.95%
C[C@H]1C(=O)OCN1C(=O)OCc1ccccc1	0.05%	16.4%	12.3%	-6%	12.6%	-0.5%
O=C(N/C(=C/c1ccc(Cl)cc1)c1nc2ccccc2c(=O)n1Nc1ccc([N+](=O)[O-])cc1[N+](=O)[O-])c1ccccc1	-19%	-5%	-19.7%	0.3%	-21.6%	-17.5%
O=c1[nH]nc(-c2ccc(Cl)cc2)c2cc(Cl)c(Cl)cc12	-6.45%	-11.3%	-10.7%	-57.9%	-5.2%	-20.7%
CCCCCCCC(=O)NNCc1ccccc1	-16.1%	33.2%	15.6%	3.35%	15.9%	6.9%
CCNC(=O)NS(=O)(=O)c1ccc(Sc2ccc(Cl)cc2)nc1	-5.8%	-2.95%	-7.5%	-5.7%	-0.55%	-0.4%
COc1cc(CC2c3cc(OC)c(OC)cc3CCN2C)ccc1O (stereo not given)	-22.3%	-17.9%	-5.75%	-9.2%	-15.6%	-3.35%
O=[N+]([O-])c1cc(F)c(F)cc1F	-26.9%	4.15%	-21.1%	-32.2%	-14.6%	26.9%
c1ccc2c(c1)N=C(c1cccc3ccccc13)CC(c1cccc3ccccc13)S2 (stereo not given)	-28%	-20.9%	-46.5%	-3.25%	-18.9%	-37%
C#CCOc1c(C(=O)OCC)c(=O)n(C)c2ccccc12	-10%	-17.1%	12.8%	9.4%	3.55%	1.7%
CN(C)CCCNc1ccc2ncn3c4ccc(O)cc4c(=O)c1c23	-4.45%	-3.9%	-14.3%	-15.3%	0.5%	7.9%
CC(=O)OCc1cc(Cl)c(OC(C)=O)c(COC(C)=O)c1	7.75%	-10.2%	8.8%	20.1%	-9.05%	3.65%
